The campaign covered roughly 330,000 compounds. About 3,800 (1.2%) were called active. The entries come from a sample that favours actives as a whole. Values without a mark were called inactive. Rule as the data show it: active = inhibition above about 15%; inconclusive = no clear call, values can overlap the other calls; inactive = below that.

In the assay the target is NAD-dependent protein deacylase sirtuin-5, mitochondrial (Homo sapiens) (UniProt Q9NXA8). Put plainly: SIRT5 desuccinylase inhibitors, primary screen, biochemical, fluorescence imaging, single point, set 5 (AID 652115). As to conditions: Purified SirT5, succinyl-peptide AMC, trypsin-coupled fluorescence; at 15 µM; hits give high values.
Chain of NAD-dependent protein deacylase sirtuin-5, mitochondrial (Homo sapiens) (Q9NXA8 whole entry, looked up): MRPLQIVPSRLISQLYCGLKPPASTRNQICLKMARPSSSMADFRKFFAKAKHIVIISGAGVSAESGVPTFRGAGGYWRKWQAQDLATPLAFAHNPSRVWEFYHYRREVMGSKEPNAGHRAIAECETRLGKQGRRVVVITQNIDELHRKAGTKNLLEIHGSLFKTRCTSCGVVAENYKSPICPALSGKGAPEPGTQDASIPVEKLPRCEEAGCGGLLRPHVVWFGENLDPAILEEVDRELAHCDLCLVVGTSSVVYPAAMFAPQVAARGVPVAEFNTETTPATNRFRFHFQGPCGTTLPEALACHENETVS
Take `N#C[C@@H]1[C@@H](c2ccccc2C2=CCCC2)[C@H](CO)N1C(=O)NC1CCCC1`: the inhibition was 1.76%. Then `COCC(=O)Nc1ccc2c(c1)C(=O)N(C)C[C@@H](OC)[C@H](C)CN(C(=O)c1ccccn1)[C@@H](C)CO2`, with 0.122%; and `CO[C@@H]1CC[C@H]2CCN(C)C(=O)[C@@H](C)CN(C)C(=O)c3cccc(C#N)c3OC[C@@H]1O2`, with -2.44%. To `CC(C)CC#Cc1cnc2c(c1)C(=O)N([C@H](C)CO)C[C@H](C)[C@H](CN(C)CC1CCOCC1)O2` belongs 23% (active).

On to `Cc1cccc(OCCC(=O)Nc2ccccc2C(N)=O)c1`, for which the inhibition is -1.74%. Regarding `C[C@@H](NC(=O)C[C@H]1C=C[C@H](NC(=O)C2CCOCC2)[C@H](CO)O1)c1ccccc1`, the inhibition is 2.71%.

As for `CN(C)Cc1cn(CC[C@H]2CC[C@H](NC(=O)Nc3ccccc3F)[C@@H](CO)O2)nn1`, the inhibition is -13.2%.

In the case of `CN1c2ccc(Br)cc2[C@H]2[C@H](CCN2S(=O)(=O)c2ccc(F)cc2)[C@@H]1CO`, the inhibition is 0.059%. Then `O=C(Nc1ccncc1)c1ccc([N+](=O)[O-])cc1Cl`, with -1.67%; and `O=C(NNc1ncnc2c1cnn2-c1ccccc1)c1ccco1`, with 16.9% (active). To `CN1C(=O)c2cc(NC(=O)c3cscn3)ccc2OC[C@@H]2O[C@H](CC(=O)N3CCCCC3)CC[C@H]21` belongs 10.6%; to `CO[C@H]1CN(C)C(=O)c2cc(NS(C)(=O)=O)ccc2OC[C@@H](C)N(Cc2ccccc2)C[C@@H]1C`, -4.85%. For `CC(C)OCCCNC(=S)N1CCC(C(=O)c2ccc3c(c2)OCCO3)CC1`, the inhibition was 26.6% (active). To `Cn1nnnc1SCC(=O)NNC(=O)c1ccc(Br)cc1` belongs 20.1% (active).

As to `O=C(N[C@H]1CC[C@H](CCn2cc(-c3ccccc3F)nn2)O[C@@H]1CO)c1ccc2c(c1)OCO2`, the inhibition was 1.25%.

Turning to `CC(=O)c1nc2ccccc2n1Cc1ccccc1`, the inhibition is -2.51%. Then `Cc1ccc(C(=O)NCC(=O)NC2CC2)cc1`, with -1.54%; and `C[C@@H]1CN([C@@H](C)CO)C(=O)c2cc(/C=C/c3ccccc3)cnc2O[C@@H]1CN(C)C(=O)CN(C)C`, with -20%.

Take `CCOc1cc(C)ccc1OCc1nnc(SCC(=O)Nc2cccc(C(=O)O)c2)n1-c1ccccc1`: the inhibition was 60.5% (active).

Turning to `C/C=C/c1ccc2c(c1)O[C@H](CN(C)Cc1cccc(F)c1)[C@H](C)CN([C@H](C)CO)S2(=O)=O`, the inhibition was 18% (active). Turning to `O=C(C[C@@H]1CC[C@@H]2[C@H](COC[C@@H](O)CN2Cc2ccc(Cl)cc2)O1)NCc1ccccc1Cl`, the inhibition is -1.3%. Consider `C=CC1=C(C(=O)O)N2C(=O)[C@@H](NC(=O)/C(=N\OCC(=O)O)c3csc(N)n3)[C@H]2SC1`, for which the inhibition was 31.1% (active). To `NC(=O)c1ccc(NC(=O)COC(=O)c2c3c(nc4ccccc24)/C(=C\c2ccc4c(c2)OCO4)CCC3)cc1` belongs -2.29%. As for `O=C(C1CCC1)N1CC(=O)N2[C@H](C1)[C@@H](c1ccc(-c3ccccc3F)cc1)[C@@H]2CO`, the inhibition is 3.28%. Then `COc1ccccc1S(=O)(=O)N(C)C[C@@H]1Oc2cc(C#CCC3CCCC3)ccc2S(=O)(=O)N([C@H](C)CO)C[C@H]1C`, with 18.3% (active). `COc1ccc(/C=C2\SC(=S)N(CC(=O)NNC(=O)c3ccncc3)C2=O)cc1`: the inhibition is 36.3% (active). Then `C[C@@H]1CN([C@H](C)CO)C(=O)c2cc(C#CCC3CCCC3)cnc2O[C@H]1CN(C)Cc1ccccn1`, with -6.11%; and `COc1cccc(C#Cc2cnc3c(c2)C(=O)N([C@H](C)CO)C[C@@H](C)[C@@H](CN(C)C(=O)C2CCC2)O3)c1`, with 0.234%; and `O=C(Cc1ccncc1)N[C@@H]1CC[C@H](CCn2cc(-c3ccccc3F)nn2)O[C@H]1CO`, with 1.05%. To `O=C(C=CC(=O)Nc1ccc(F)cc1F)Nc1ccc(F)cc1F` belongs 2.61%; to `COC(=O)COc1cccc2c(=O)n(CC(=O)NCCc3ccc(OC)c(OC)c3)ccc12`, 15.1% (active).

For the compound `COCC#Cc1cnc2c(c1)C(=O)N([C@H](C)CO)C[C@H](C)[C@H](CN(C)C(=O)CCN1CCCCC1)O2`, the inhibition was 9.41%. As to `O=C(N[C@H]1C=C[C@@H](CC(=O)N2CCN(c3ccccc3)CC2)O[C@@H]1CO)c1ccncc1`, the inhibition was -0.959%. To `O=C(NCC1CC1)[C@@H]1[C@@H](CO)[C@@H]2Cn3c(ccc(-c4ccccc4)c3=O)[C@H]1N2C(=O)C1CC1` belongs -28%; to `CO[C@H]1CN(C)C(=O)c2ccc(NC(=O)Nc3c(C)noc3C)cc2OC[C@@H](C)NC[C@H]1C`, -5.86%; to `O=C(NC(c1ccc(-c2ccccc2)cc1)c1cnccn1)C1CCN(CCOc2ccc(Cl)cc2Cl)CC1` (stereo not drawn), -0.795%. In the case of `CC(C)NC(=O)N[C@H]1CC[C@@H](CCNC(=O)C2CCC2)O[C@@H]1CO`, the inhibition was -0.093%. As for `CN(C)CC(=O)Nc1ccc2c(c1)[C@@H]1C[C@H](CC(=O)NCc3ccc(Cl)cc3)O[C@@H](CO)[C@@H]1O2`, the inhibition is 4.86%. In the case of `Cc1ccc(SCC(=O)Nc2nncs2)cc1`, the inhibition was -2.47%. To `COCOCCn1cc(CN2CCS(=O)(=O)N(Cc3ccc(-c4cccc(N(C)C)c4)cc3)C(CC(C)C)C2=O)nn1` (stereo not drawn) belongs -0.197%; to `CC(=O)N(C)C[C@H]1Oc2ncc(-c3cccc(F)c3)cc2C(=O)N([C@@H](C)CO)C[C@H]1C`, 25.3% (active); to `COC(=O)C[C@@H]1C[C@@H]2c3cc(NC(=O)NC4CCCC4)ccc3O[C@@H]2[C@@H](CO)O1`, -3%. Then `C[C@@H]1CN([C@@H](C)CO)S(=O)(=O)c2ccc(-c3ccc(F)cc3)cc2O[C@@H]1CN(C)CC1CC1`, with -1.76%; and `CC(C)NC(=O)N1CC(=O)N2[C@@H](CO)[C@H](c3ccc(C#CCN(C)C)cc3)[C@@H]2C1`, with -1.28%. Then `O=C1NN(c2ccccc2)C(=O)/C1=C/c1ccc(-c2cccc(C(=O)O)c2)o1`, with 8.67%. For the compound `CO[C@@H]1CN(C)C(=O)c2ccc(NC(=O)Nc3ccccc3)cc2OC[C@H](C)N(C(=O)CC2CC2)C[C@@H]1C`, the inhibition was 6.27%. Then `O=C1CCC(C(=O)N2CCC(O)(c3ccccc3)CC2)CN1CCc1ccccc1` (stereo not drawn), with 15.1% (active); and `Cc1cc(C(=O)Nc2nnc(C3CC3)s2)c(C)s1`, with -4.14%; and `CCOC(=O)c1c(NC(=O)C2(C)Cc3ccccc3C(=O)O2)sc2c1CCCC2` (stereo not drawn), with -3.61%. Then `Cc1noc(C)c1S(=O)(=O)Nc1ccc2c(c1)C(=O)N([C@H](C)CO)C[C@H](C)[C@H](CN(C)C(=O)NC1CCCCC1)OCCCC[C@H](C)O2`, with 0.076%; and `C/C(=C\c1ccccc1)C1NC(=O)c2c(sc3c2CCCC3)N1` (stereo not drawn), with -1.37%. To `O=C(C[C@@H]1C[C@@H]2c3cc(NC(=O)Nc4ccc(F)cc4)ccc3O[C@@H]2[C@H](CO)O1)NCC(F)(F)F` belongs -3.74%; to `COc1ccc(C(=O)OCC(=O)c2ccc(C)c(S(=O)(=O)N3CCOCC3)c2)cc1OC`, 25.2% (active).

For `CCC(=O)N1C[C@@H](C)[C@H](OC)CN(C)C(=O)c2ccc(NC(=O)c3ccc(F)cc3)cc2OC[C@@H]1C`, the inhibition is -5.95%. Consider `Cc1cccc(S(=O)(=O)N2C[C@@H]3[C@H](c4ccccc42)[C@@H](CO)N3C(=O)c2ccccc2)c1`, for which the inhibition was 2.62%. Then `Cc1ccc(S(=O)(=O)NC[C@H]2CC[C@@H]3[C@@H](CN3Cc3ccccc3C(=O)O)O2)cc1`, with -3.22%. Turning to `C[C@@H]1CN([C@@H](C)CO)C(=O)c2cccc(NC(=O)c3cnccn3)c2O[C@H]1CN(C)Cc1ccc(-c2ccccc2)cc1`, the inhibition is -1.19%. Then `C[C@H]1CN([C@@H](C)CO)S(=O)(=O)c2ccc(C#Cc3ccncc3)cc2O[C@@H]1CN(C)C(=O)Nc1ccc2c(c1)OCO2`, with 4.3%; and `C[C@@H]1CN([C@H](C)CO)C(=O)c2cccc(NS(C)(=O)=O)c2O[C@@H]1CN(C)S(=O)(=O)c1cccs1`, with 1.65%. For the compound `CC=Cc1ccc2n(c1=O)C[C@@H]1[C@@H](CO)[C@H](C(=O)NC3CCCC3)[C@H]2N1C(=O)c1cnccn1` (mixture of isomers), the inhibition was -1.91%.

Take `COc1ccc(S(=O)(=O)N(C)C[C@@H]2OCCCC[C@H](C)Oc3ccc(NC(=O)NC(C)C)cc3C(=O)N([C@@H](C)CO)C[C@@H]2C)cc1`: the inhibition was 0.637%. Then `Cc1ccccc1NC(=O)CN1C(=O)N/C(=C\c2cccn2-c2cccc(C(=O)O)c2)C1=O`, with 18.5% (active). Then `CCN1/C(=C\c2ccc3ccccc3[n+]2CC)Sc2cc(C)ccc21`, with 28.6% (active); and `COCC#Cc1cnc2c(c1)C(=O)N([C@@H](C)CO)C[C@@H](C)[C@@H](CN(C)S(=O)(=O)c1cccc(OC)c1)O2`, with -3.81%. To `O=S1(=O)CC(N2CCN(CCO)CC2)CN1Cc1cn(Cc2cccc(Cl)c2)nn1` (stereo not drawn) belongs -5.71%. In the case of `CCNC(=O)[C@H]1[C@H](CO)[C@H]2Cn3c(ccc(-c4cccc(OC)c4)c3=O)[C@H]2N1Cc1nccs1`, the inhibition was -15.5%. To `CC1COc2ccccc2N1C(=O)c1cccnc1Cl` (stereo not drawn) belongs -1.34%; to `C[C@H]1CN([C@@H](C)CO)C(=O)c2c(c3ccccc3n2C)-c2ccccc2CO[C@H]1CN(C)S(=O)(=O)c1ccc(C#N)cc1`, 3.54%.

Values taken from PubChem BioAssay AID652115 (Broad Institute, 2013).
